From PubChem BioAssay (NCATS) come the findings set out here.

Results filed as inconclusive are left out. The source made the active and inactive calls. Unless noted, the call rests on the fitted dose curve; in most records, active means well fitted curve in the direction sought with a large enough effect; inconclusive means small, poorly fitted or top-dose-only effect, or another doubt; inactive means no such curve, though single readings can be large; an effect the other way counts as inactive or inconclusive.

Assay [1] in a line: Nrf2 qHTS screen for inhibitors: Validation (AID 493153; active means well fitted inhibition curve with a large enough effect in the main read-out, with a control signal flat, not every such curve was filed as active; further: potency means the concentration at half of the fitted maximal effect). Conditions: A549 ARE-Fluc reporter, 18-24 h; Potency: luciferase luminescence; viability change: measured here: cytotoxicity max response. The method in brief: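 A549 ARE_Fluc, 5% FBS OPTI-MEM; cpd titration, 18-24 h, 37°C/5% CO2. Read 1: CellTiter-Fluor (Ex 405/Em 525), cytotox. Read 2: luciferase lum, Nrf2 activity.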
For orientation: In qHTS, concentration-response curves come from the screen itself.

For assay [2], the target named is Bile acid receptor (Homo sapiens) (UniProt Q96RI1). Briefly: qHTS assay for small molecule antagonists of farnesoid X receptor signaling (AID 588526; calls by dose curve; further: on the % scale 0 is the no-effect control and ±100 the full control effect). In short, it runs like this: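 Beta-lactamase reporter antagonist mode: HEK293T FXR-UAS-bla cells, titrated compound, CDCA stimulation, 16 h 37 C, CCF4 dye 2 h RT. Data normalized to CDCA 50 uM and DMSO; Hill-fit IC50.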
Bile acid receptor (Homo sapiens), sequence (Q96RI1 whole entry, looked up): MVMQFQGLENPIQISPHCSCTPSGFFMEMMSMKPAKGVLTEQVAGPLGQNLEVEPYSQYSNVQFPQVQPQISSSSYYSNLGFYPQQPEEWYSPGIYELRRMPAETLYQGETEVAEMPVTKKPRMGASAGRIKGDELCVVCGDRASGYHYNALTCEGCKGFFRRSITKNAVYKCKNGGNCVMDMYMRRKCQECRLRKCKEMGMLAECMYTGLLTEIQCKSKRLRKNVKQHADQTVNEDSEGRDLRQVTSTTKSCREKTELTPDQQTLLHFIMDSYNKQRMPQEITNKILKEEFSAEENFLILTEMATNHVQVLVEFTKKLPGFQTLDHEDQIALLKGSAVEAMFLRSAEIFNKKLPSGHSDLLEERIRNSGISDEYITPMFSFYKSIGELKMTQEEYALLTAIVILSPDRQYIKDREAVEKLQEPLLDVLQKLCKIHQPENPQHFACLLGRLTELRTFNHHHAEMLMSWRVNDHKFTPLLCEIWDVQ

Assay [3] shares this target. As to the kind of experiment: qHTS assay for small molecule agonists of farnesoid X receptor signaling (AID 588527; calls by dose curve;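 further: series mostly up to about 77 µM; 0% = vehicle basal and 100% = reference agonist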). The note with it: HEK293T FXR-UAS-bla, beta-lactamase ratio, 16 h; activation: stronger effect = higher value. The method in brief:
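Agonist-mode beta-lactamase reporter in GeneBLAzer FXR-UAS-bla HEK293T cells, titration up to 92 uM, 16 h exposure at 37 C, CCF4 fluorescence. Response scaled to DMSO (0%) and 100 uM chenodeoxycholic acid (100%), then Hill-fitted for EC50 and efficacy.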

In assay [4] the target is Glucocorticoid receptor (Homo sapiens) (UniProt P04150). As to the kind of experiment: qHTS assay for small molecule agonists of glucocorticoid receptor signaling (AID 588532; active means well fitted curve in the direction sought with a large enough effect in the signal ratio, with a control signal flat; the % refers to the signal ratio;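 further: 100% = dexamethasone at 0.1 µM and 0% = DMSO only wells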). The note with it: HeLa MMTV-bla, beta-lactamase ratio, agonist, 18 h; activation: stronger effect = higher value, percent of dexamethasone control, DMSO zero. The method in brief:
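Agonist-mode qHTS: GRE-driven beta-lactamase in HeLa cells exposed 18 h to titrated compounds (up to 92 uM), then CCF4 ratio read after 2 h at RT; Hill-fitted EC50, efficacy relative to 0.1 uM dexamethasone.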

Assay [5] has as its target Thyroid hormone receptor beta (Homo sapiens) (UniProt P10828). As to the kind of experiment: qHTS assay for small molecule agonists of thyroid hormone receptor beta signaling (AID 588545; calls by dose curve;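 further: 0% = DMSO only and 100% = 10 nM T3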). In short, it runs like this: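 Compounds were tested as agonists in TR-UAS-bla-GripTite HEK 293 cells. After 18 hrs at 37 C, CCF4 substrate was added and fluorescence read after 2 hrs at room temperature.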

Assay [6] is described as follows: qHTS assay for small molecule antagonists of retinoid X receptor alpha signaling (AID 588546; active means well fitted inhibition curve with a large enough effect in the signal ratio, with a control signal flat, not every such curve was filed as active; the % refers to the signal ratio;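 further: cells stimulated with 9-cis-retinoic acid as agonist; on the % scale 0 is the no-effect control and ±100 the full control effect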). The note with it: HEK293T RXRa-UAS-bla, beta-lactamase ratio, antagonist mode; measured here: W530 green channel, cytotoxicity proxy. In short, it runs like this: (§1)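 Beta-lactamase reporter inhibition, read as CCF4 fluorescence ratio (ex 405, em 460/530 nm) after 2 h at RT. HEK293T UAS-bla cells, 2500/well, were stimulated with 9-cis-RA at 500 or 100 nM final alongside test compound for 18 h at 37 C.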

The target of assay [7] is Retinoic acid receptor RXR-alpha (Homo sapiens) (UniProt P19793). The description is as above. Conditions: HEK293T RXRa-UAS-bla, beta-lactamase ratio, antagonist mode. In short, it runs like this: as §1
Retinoic acid receptor RXR-alpha (Homo sapiens), sequence (P19793 whole entry, looked up): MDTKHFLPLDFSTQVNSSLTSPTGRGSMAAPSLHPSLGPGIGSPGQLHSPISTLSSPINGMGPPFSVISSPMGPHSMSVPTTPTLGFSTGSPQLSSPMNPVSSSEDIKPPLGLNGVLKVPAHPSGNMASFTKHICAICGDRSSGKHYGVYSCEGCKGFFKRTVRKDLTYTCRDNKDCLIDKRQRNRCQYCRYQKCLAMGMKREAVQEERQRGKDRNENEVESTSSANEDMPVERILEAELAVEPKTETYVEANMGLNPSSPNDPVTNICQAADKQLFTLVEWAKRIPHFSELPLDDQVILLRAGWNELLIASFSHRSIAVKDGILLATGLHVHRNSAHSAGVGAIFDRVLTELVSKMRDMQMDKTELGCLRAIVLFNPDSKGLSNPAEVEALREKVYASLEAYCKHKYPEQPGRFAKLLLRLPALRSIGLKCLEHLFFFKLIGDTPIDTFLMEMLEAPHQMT
The target in assay [8] is Thyroid hormone receptor beta (Homo sapiens) (UniProt P10828). As to the kind of experiment: qHTS assay for small molecule antagonists of thyroid hormone receptor beta signaling (AID 588547; active means well fitted inhibition curve with a large enough effect in the signal ratio, with a control signal flat, not every such curve was filed as active; the % refers to the signal ratio;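 further: cells stimulated with 0.4 nM T3 agonist during compound exposure; series mostly up to about 77 µM; on the % scale 0 is the no-effect control and ±100 the full control effect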). Conditions: TR-UAS-bla HEK293, beta-lactamase ratio, antagonist mode, 18 h. In short, it runs like this: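 Inhibition of T3-driven (0.4nM final) beta-lactamase reporter activity was measured over 0.59 nM to 92 uM compound after 18 h at 37 C. The cells were GripTite HEK293 TR-UAS-bla in charcoal/dextran-stripped serum, with CCF4 ratio read-out and IC50 from Hill fits.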
Thyroid hormone receptor beta (Homo sapiens), sequence (P10828 whole entry, looked up): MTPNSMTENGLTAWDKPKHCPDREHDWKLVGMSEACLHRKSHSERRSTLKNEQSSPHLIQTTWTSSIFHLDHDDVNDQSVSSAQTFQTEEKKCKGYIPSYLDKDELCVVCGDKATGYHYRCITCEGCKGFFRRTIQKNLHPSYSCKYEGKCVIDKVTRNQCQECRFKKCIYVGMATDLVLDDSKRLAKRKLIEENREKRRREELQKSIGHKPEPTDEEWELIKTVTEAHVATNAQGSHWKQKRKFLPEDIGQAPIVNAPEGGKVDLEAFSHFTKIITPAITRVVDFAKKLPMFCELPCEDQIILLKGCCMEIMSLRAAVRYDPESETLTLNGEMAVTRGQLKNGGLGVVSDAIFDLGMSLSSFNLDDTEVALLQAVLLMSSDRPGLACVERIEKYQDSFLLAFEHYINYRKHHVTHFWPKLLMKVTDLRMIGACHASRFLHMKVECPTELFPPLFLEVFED

The target in assay [9] is Estrogen receptor (Homo sapiens) (UniProt P03372). Briefly: qHTS assay for small molecule agonists of estrogen receptor alpha signaling (AID 588514; calls by dose curve;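 further: 0% = vehicle only and 100% = reference agonist; nearly all actives have a fitted effect of over 70% in size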). In short, it runs like this:
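Efficacy is expressed against 20 nM 17-beta-estradiol (100%) and DMSO basal (0%); EC50 from Hill equation. Assay: beta-lactamase reporter in ER-alpha-UAS-bla HEK 293 cells, 18 h compound incubation, CCF4 detection.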

Assay [10] in a line: qHTS assay for small molecule activators of the nuclear factor-kappa B (NF-kB) signaling pathway (AID 651749; active means well fitted activation curve with a large enough effect in the signal ratio; the % refers to the signal ratio; further: series mostly up to about 77 µM; % of control where 0% means no effect). The note with it: NF-kB-bla ME-180 cells, beta-lactamase FRET ratio, 16 h; activation: stronger effect = higher value. In short, it runs like this: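 Activation measured after 16 hr compound treatment at 37C, 5% CO2, of 2,000 ME-180 cells/well stably expressing an NF-kB response element–driven beta-lactamase reporter, via FRET-disruption fluorescence.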

Assay [11] is described as follows: qHTS assay for environmental chemicals that activate the Aryl hydrocarbon Receptor (AhR) signaling pathway (AID 651777). Further: nearly all actives have a fitted effect of over 15% in size. Further: potency means the concentration at half of the fitted maximal effect. On activation: % of control where 0% means no effect. Conditions: 1A2-DRE human hepatoma cells, luciferase, 24 h; activation: stronger effect = higher value. In short, it runs like this: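 AhR activation is scored as a rise in luciferase from a stable DRE–CYP1A2 promoter construct in human hepatoma cells. Treatment lasts 24 hr at 37 C; detection uses One-Glo after 30 min at room temperature.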

Assay [12] deals with Peroxisome proliferator-activated receptor alpha (Homo sapiens) (UniProt Q07869). Briefly: qHTS assay for small molecule agonists of the peroxisome proliferator-activated receptor alpha (PPARalpha) signaling pathway (AID 651778). Further: % of control where 0% means no effect. Conditions: PathHunter PPARalpha complementation, chemiluminescence, 6 h; max response: stronger effect = higher value. In short, it runs like this:
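Chemiluminescence from complemented enzyme reported PPARalpha activation in cells after 6 hr of compound treatment at 37 C. The detection reagent was incubated for 60 min at room temperature, and compounds were scored as agonists.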

Assay [13] is described as follows: qHTS assay for small molecule agonists of the antioxidant response element (ARE) signaling pathway measured by Nrf2-dependant transcriptional activity - cell viability counter screen (AID 720653; active means well fitted curve in the direction sought with a large enough effect in the repeat runs; an effect the other way counts as inactive or inconclusive; further: potency means the concentration at half of the fitted maximal effect). Conditions: ARE-bla HepG2 viability, CellTiter-Glo ATP luminescence, 16 h; max response: stronger effect = lower value. The method in brief:
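Cytotoxicity counter screen: intracellular ATP quantified by CellTiter-Glo luminescence in the same ARE-bla HepG2 plates, after 16 h compound exposure and a 2 h beta-lactamase substrate step.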

Assay [14] can be described thus: qHTS assay for cell viability of HEK293 cells (AID 743288). Further: nearly all actives have a fitted effect of over 50% in size. Further: potency means the concentration at half of the fitted maximal effect. The note with it: ATP luminescence (CellTiter-Glo), 18 h; max response: stronger effect = lower value. In short, it runs like this: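 Readout is luciferase-coupled ATP content (CellTiter-Glo luminescence, 30 min room temperature) as a measure of metabolically competent cells. Parental HEK293 cells were plated 5 h or more before compound addition, then treated 18 h at 37 C.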

Assay [15] can be described thus: qHTS assay for cell viability of the p53RE-bla HCT-116 cell line (AID 743292). Further: on the % scale 0 is the no-effect control and ±100 the full control effect; nearly all actives have a fitted effect of over 55% in size. The method in brief: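 Quantitative high-throughput format: compounds in DMSO were pinned onto p53RE-bla HCT-116 cells (4,000/well) and incubated 16 h at 37 C. Total intracellular ATP, read by CellTiter-Glo luminescence, reflects viable cell number.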
Assay [16] deals with Nuclear receptor subfamily 1 group I member 2 (Rattus norvegicus) (UniProt Q9R1A7). Briefly: qHTS assay for small molecule activators of the rat pregnane X receptor (rPXR) signaling pathway (AID 651751; call rule not given here; further: 0% is about no effect). The note with it: rPXR reporter cells, luciferase (One-Glo), 24 h.
Nuclear receptor subfamily 1 group I member 2 (Rattus norvegicus), sequence (Q9R1A7 whole entry, looked up): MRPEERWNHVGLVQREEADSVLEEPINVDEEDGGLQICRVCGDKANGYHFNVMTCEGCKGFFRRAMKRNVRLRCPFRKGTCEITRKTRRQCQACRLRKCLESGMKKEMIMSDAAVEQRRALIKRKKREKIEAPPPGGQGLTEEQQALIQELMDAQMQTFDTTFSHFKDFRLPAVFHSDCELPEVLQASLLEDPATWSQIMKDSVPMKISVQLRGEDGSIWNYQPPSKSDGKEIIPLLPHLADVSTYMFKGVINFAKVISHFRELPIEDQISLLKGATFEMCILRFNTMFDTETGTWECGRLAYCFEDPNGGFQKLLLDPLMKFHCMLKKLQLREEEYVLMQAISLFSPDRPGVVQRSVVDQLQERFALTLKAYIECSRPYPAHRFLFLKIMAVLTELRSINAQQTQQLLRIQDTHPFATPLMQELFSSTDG
The target in assay [17] is DNA dC->dU-editing enzyme APOBEC-3G (Homo sapiens) (UniProt Q9HC16). Briefly: qHTS for inhibitors of Vif-A3G interactions: Validation (AID 588379). Further: 0% is about no effect. The method in brief:
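Yellow fluorescence (Ex 488, Em 500-530) of Vif-coexpressing HeLa A3G-eYFP cells, scanned by Acumen cytometer, reports blocked A3G degradation. Cells plated at 700/well overnight at 37 deg C before compound addition, then a further overnight compound incubation at 37 deg C.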

Assay [18] can be described thus: qHTS assay for small molecule activators of the human pregnane X receptor (PXR) signaling pathway (AID 720659; call rule not given here; further: 0% is about no effect).
The target of assay [19] is Mitogen-activated protein kinase 10 (Mus musculus) (UniProt Q61831). Briefly: JNK3 AlphaScreen Assay (AID 530; active means well fitted curve in either direction with a large enough effect, not every such curve was filed as active;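 further: kinase came from lysate of stimulated human HepG2 cells; signal reports phosphorylation of biotinylated GST-cJun 1-79 at Ser73 with 10 µM ATP; series mostly up to about 57 µM; on the % scale 0 is the no-effect control and ±100 the full control effect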). The method in brief:
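qHTS titrations with 15 min compound pre-incubation before adding ATP (10 uM final). Read-out: AlphaScreen of Ser73-phosphorylated biotin-GST-cJun using HepG2 lysate JNK3 activated by IL-1β and TNFα.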
(Bead proximity is the source of the signal in Alpha formats.)

Assay [20] deals with 3',5'-cyclic-AMP phosphodiesterase 4B (Homo sapiens) (UniProt Q07343). As to the kind of experiment: qHTS Assay for Inhibitors of PDE-IV (AID 607; active means well fitted activation curve with a large enough effect in the main read-out, with a control signal flat, not every such curve was filed as active; further: % of control where 0% means no effect). In short, it runs like this:
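Cell-based read-out of cAMP via a modified cyclic nucleotide-gated channel and membrane potential dye (535/590 nm) in HEK293 cells expressing PDE4 endogenously. Compounds tested up to 22.9 uM final; 100 uM RO 20-1724 reference.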

Peroxisome proliferator-activated receptor alpha (Homo sapiens), sequence (Q07869 whole entry, looked up): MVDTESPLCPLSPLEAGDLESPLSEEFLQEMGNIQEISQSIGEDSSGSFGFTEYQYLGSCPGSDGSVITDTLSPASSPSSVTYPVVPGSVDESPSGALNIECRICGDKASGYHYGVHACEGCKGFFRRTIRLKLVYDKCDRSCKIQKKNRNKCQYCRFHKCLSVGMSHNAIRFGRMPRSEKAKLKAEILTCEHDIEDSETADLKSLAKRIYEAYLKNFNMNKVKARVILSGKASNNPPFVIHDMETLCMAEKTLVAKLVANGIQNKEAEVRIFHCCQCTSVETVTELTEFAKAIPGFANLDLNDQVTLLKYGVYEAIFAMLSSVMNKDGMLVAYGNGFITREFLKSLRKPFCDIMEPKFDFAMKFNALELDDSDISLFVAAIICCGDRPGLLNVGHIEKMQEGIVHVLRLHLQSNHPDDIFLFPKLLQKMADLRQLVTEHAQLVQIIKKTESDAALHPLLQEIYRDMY
3',5'-cyclic-AMP phosphodiesterase 4B (Homo sapiens), sequence (Q07343 whole entry, looked up): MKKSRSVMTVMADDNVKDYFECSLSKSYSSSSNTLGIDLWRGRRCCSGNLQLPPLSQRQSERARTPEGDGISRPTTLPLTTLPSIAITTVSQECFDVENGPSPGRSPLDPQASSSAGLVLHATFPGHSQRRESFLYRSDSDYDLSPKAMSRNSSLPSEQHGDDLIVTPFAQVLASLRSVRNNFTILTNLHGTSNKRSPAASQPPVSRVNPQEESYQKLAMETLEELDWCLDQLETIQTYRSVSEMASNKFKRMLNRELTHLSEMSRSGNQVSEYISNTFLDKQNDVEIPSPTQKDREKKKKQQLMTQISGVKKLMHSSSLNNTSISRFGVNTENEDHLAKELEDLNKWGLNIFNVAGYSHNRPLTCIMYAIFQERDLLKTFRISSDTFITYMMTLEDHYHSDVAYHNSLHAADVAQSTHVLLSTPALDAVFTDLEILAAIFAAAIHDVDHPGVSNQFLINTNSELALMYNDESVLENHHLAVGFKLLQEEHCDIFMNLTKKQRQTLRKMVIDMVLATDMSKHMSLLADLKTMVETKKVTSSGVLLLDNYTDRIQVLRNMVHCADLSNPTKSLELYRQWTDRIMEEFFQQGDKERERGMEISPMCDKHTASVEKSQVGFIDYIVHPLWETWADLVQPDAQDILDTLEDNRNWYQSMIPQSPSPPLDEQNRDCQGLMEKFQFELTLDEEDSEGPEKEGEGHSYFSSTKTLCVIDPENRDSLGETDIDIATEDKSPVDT
Estrogen receptor (Homo sapiens), sequence (P03372 whole entry, looked up): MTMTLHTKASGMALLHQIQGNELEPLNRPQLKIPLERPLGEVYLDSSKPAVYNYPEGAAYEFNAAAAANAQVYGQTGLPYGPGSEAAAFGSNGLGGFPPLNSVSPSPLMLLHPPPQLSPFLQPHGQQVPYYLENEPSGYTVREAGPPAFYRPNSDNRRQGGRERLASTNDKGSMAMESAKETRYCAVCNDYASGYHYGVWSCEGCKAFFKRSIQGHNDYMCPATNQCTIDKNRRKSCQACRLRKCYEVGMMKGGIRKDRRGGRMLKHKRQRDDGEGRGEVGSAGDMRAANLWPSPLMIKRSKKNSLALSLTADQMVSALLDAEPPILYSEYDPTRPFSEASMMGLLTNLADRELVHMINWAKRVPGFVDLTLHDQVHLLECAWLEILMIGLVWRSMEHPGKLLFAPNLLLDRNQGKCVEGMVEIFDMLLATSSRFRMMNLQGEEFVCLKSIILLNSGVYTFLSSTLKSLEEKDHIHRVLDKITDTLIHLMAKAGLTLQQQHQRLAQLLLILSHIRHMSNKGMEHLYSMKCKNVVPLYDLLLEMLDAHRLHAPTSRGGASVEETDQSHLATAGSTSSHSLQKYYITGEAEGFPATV
DNA dC->dU-editing enzyme APOBEC-3G (Homo sapiens), sequence (Q9HC16 whole entry, looked up): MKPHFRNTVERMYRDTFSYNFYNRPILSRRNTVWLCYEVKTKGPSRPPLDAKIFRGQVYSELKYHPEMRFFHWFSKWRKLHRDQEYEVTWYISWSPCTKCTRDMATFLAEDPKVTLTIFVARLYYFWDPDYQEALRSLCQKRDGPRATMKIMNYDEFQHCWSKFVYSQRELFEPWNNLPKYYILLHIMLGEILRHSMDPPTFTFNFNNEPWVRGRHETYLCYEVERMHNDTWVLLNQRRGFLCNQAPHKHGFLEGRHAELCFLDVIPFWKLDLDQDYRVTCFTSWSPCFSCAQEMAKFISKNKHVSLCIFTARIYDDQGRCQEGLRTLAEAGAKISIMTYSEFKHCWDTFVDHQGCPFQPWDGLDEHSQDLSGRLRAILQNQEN
Glucocorticoid receptor (Homo sapiens), sequence (P04150 whole entry, looked up): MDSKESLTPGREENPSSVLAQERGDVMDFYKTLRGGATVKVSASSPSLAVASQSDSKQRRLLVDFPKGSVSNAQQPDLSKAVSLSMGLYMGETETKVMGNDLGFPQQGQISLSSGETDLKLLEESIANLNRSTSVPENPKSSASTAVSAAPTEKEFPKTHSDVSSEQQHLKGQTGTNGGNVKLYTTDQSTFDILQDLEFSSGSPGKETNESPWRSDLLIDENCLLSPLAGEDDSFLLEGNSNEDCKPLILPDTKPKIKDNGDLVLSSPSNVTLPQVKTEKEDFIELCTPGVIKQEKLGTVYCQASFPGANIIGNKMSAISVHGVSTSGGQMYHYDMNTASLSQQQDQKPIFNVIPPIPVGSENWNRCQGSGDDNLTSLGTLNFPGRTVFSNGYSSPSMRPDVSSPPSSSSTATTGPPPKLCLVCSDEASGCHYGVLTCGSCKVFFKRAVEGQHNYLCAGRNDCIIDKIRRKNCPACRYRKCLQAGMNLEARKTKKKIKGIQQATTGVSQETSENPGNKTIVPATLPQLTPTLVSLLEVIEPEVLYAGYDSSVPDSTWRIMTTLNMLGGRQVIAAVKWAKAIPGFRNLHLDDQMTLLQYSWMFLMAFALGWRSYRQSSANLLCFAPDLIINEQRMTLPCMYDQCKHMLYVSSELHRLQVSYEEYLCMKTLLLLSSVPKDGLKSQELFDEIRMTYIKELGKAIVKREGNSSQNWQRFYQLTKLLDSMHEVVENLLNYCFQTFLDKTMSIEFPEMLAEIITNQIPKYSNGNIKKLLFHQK

Consider `CC[C@@H](CO)Nc1nc(NCc2ccccc2)c2ncn(C(C)C)c2n1`, for which, in assay [1], the Potency was 18.4 µM (active) and the viability change was -22.6%.
Take `C#CCN1CC(=O)N(COC(=O)[C@@H]2[C@@H](C=C(C)C)C2(C)C)C1=O`: the Potency result in [2] and in assay [5] was “inactive” each time. Moreover, the values for the activation in [3] and in assay [4] were 5.41% (inactive) and -0.459% (inactive), respectively. Also, the values for the max response in assay [6] and in [7] were -1.89% and -19.9% (inactive), respectively. In assay [8], the activity change % (negative = inhibition) was 21.3% (inactive).
Take `CC(C)=CC1C(C(=O)OCc2coc(Cc3ccccc3)c2)C1(C)C` (centres undefined): the Potency result in assay [9], in [2], in assay [5] and in assay [15] was “inactive” each time. For the same molecule, the activation in assay [3] was 3.82% (inactive); in [4], 2.93% (inactive); in assay [10], 0.13% (inactive); in assay [11], 3.96% (inactive). Besides, the max response in assay [6] is -14.2%; in assay [12], -0.283% (inactive); in assay [13] it was -23.8% (inactive); in assay [14], 0.368% (inactive); in [16] it was 7.41% (inactive).
Take `CC1(C)S[C@H]2[C@@H](N)C(=O)N2[C@H]1C(=O)O`: the result in [17] was inactive.
`CC(C)N(C(=O)CCl)c1ccccc1`: the activation in assay [4] is -11.4% (inactive); in [11], -1.87% (inactive). The Potency entry in [5] and in assay [15] was “inactive” throughout. For the same molecule, the max response in assay [12] was -1.12% (inactive). Further, the Potency in assay [13] is 39.8 µM (active). The outcome in assay [18] was inactive.
As for `O=C(NC(=O)c1c(F)cccc1F)Nc1ccc(Cl)cc1`, the Potency entry in assay [9], in assay [2], in [5] and in assay [15] was “inactive” each time. Also, the max response in assay [6] is -10.4%; in assay [7], -3.02% (inactive); in assay [13], -7.3% (inactive); in assay [14], -0.376% (inactive); in assay [16], 11% (inactive). Further, the activity change % (negative = inhibition) in assay [8] was -1.34% (inactive). The activation in [10] was 0.393% (inactive). Besides, the Potency in assay [11] is 2.51 µM (active). Moreover, the result in assay [18] was inactive.
For the molecule `C[C@]12CCC3C(CC[C@]4(O)C[C@@H](O)CC[C@]34C=O)[C@@]1(O)CC[C@@H]2C1=CC(=O)OC1` (some centres undefined), the call in [17] was inactive.
Take `O=C1C=C2C(=CCOC2O)O1` (centres undefined): the Potency entry in assay [9] is “inactive”. The activation in [3] is -4.19% (inactive); in assay [10], 2.18% (inactive). The values for the max response in assay [12] and in [16] were 0.776% (inactive) and -14.8% (inactive), respectively. In addition, the Potency in [14] was 8.91 µM (active). Besides, the call in [18] was inactive.
In the case of `COc1cc2c(cc1OC)-c1c(OC)c(OC)c(C=O)c3c1[C@H](C2)N(C)CC3`, the outcome in assay [17] was inactive.
As for `CC1=CC(=O)c2c(O)cccc2C1=O`, in assay [17], the result was inactive.
For `CCCCN(CC)c1c([N+](=O)[O-])cc(C(F)(F)F)cc1[N+](=O)[O-]`, the max response in assay [6] is -9.26%; in assay [7] it was -14% (inactive); in assay [12] it was -2.71% (inactive); in assay [13], -14.4% (inactive); in assay [14], -10.2% (inactive); in assay [16], 3.44% (inactive). Besides, the activity change % (negative = inhibition) in assay [8] is -21.6% (inactive). Also, the activation in [11] was -0.444% (inactive). Further, the Potency result in assay [15] was “inactive”.
As for `O=C(Oc1ccc([N+](=O)[O-])cc1)N1CCC(N2CCCCC2)CC1`, the result in assay [19] and in assay [20] was inactive.
Take `CCCc1cc2c(n1Cc1ccco1)C(C)C1CN(C(=O)c3ccccc3)C(C)(C(=O)OC)C21` (centres undefined): the molecule was called inactive in assay [19] and in assay [20].
For the molecule `CNC(=O)[C@@H]1C[C@H]1[C@@H](NP(=O)(c1ccccc1)c1ccccc1)c1ccccc1`, the call in [19] and in [20] was inactive.
Consider `C=C(CC1(CNP(=O)(c2ccccc2)c2ccccc2)CC1)c1ccccc1`, for which the result in assay [19] was inactive.
